# PINK1 modulator – PINK1 expression modulation; PINK1 immunofluorescence, high-content cytometry, 24 h; 410,000 tested, 0.2% active; Potency, µM (top dose mostly 76.6 µM), inactives show at the top dose activation (PINK1 increase), most hits filed as activators; active = well fitted activation curve with a large enough effect; inconclusive = small, poorly fitted or top-dose-only effect; cell line not stated here; note: % of control where 0% means no effect; nearly all actives have a fitted effect of over 65% in size
#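 Measures PINK1 amount and localization on or inside mitochondria by immunofluorescence. Stable cells get compounds at 5 concentrations for 24 hours before fixation and staining; CCCP controls included.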
# Nrf2 inh – Nrf2 pathway inhibition; A549 ARE-Fluc reporter, luciferase luminescence, 18-24 h; Potency, µM (series often up to 46 µM), inactives show top-dose activity change, negative = inhibition, usual class: inhibitors; 360,000 tested, 2.1% active; note: % is set by controls: 0 for no effect and ±100 for the full control effect; nearly all actives have a fitted effect of over 60% in size
#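 Nrf2 activity is the BugLite luminescence, read 15 min after reagent at room temperature, following CellTiter-Fluor cytotoxicity readout (30 min, 37C). Compound titrations were applied for 18-24 h to 5000 A549 ARE_Fluc cells/well in 5% FBS OPTI-MEM.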
# Nrf2 ARE act – Nrf2 pathway activation; AREc32 ARE-luciferase reporter (MCF7-derived line), luminescence, 24 h; Potency, µM (doses to about 46.1 µM), inactives show top-dose activation, hits mostly activators; 410,000 tested, 0.31% active; AID 624171; note: % of control where 0% means no effect; nearly all actives have a fitted effect of over 65% in size
#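 ARE-driven firefly luciferase activity in AREc32 cells measured after a 24 hr compound exposure at 37 deg C, using Steady-Glo reagent and a 30 min room-temperature hold.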
# A549 viability – kills or reduces viability of A549 cells in Nrf2 counter-screen | Potency, µM (series often up to 46 µM), for inactives: top-dose activity change, negative = cytotoxicity, most hits filed as inhibitors | 390,000 tested, 0.16% active | A549 ARE-Fluc cells, CellTiter-Fluor viability, 18-24 h; note: % is set by controls: 0 for no effect and ±100 for the full control effect
#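 A549 ARE_Fluc cells in 5% FBS OPTI-MEM were exposed to compounds in concentration-response for 18-24 h at 37 deg C. Viability was read by CellTiter-Fluor fluorescence (Ex 405/Em 525) after 30 min, before the luciferase read.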
# Epigenetic derep – regulators of epigenetic silencing causing reporter derepression in mouse cells. murine LDR cells, GFP reporter derepression, 30 h. Potency, µM (titrated, usually from 53.9 µM), for the others: top-dose GFP activation, actives largely listed as activators. 280,000 tested, 0.2% active; note: % of control where 0% means no effect; nearly all actives have a fitted effect of over 60% in size
#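 Murine LDR cells carrying a silenced, genomically integrated CMV-driven GFP reporter were exposed to compound for 30 hours at 37 C. After PBS washes, GFP-positive cells (20–120 um objects) were counted by laser-scanning microplate cytometry.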
# The depositor's hits bear a star; ? = inconclusive; . = no result shown; [ ] = dose if it differs, or a comment. In the library only some 2.4% were active in any assay of this set; here they are far more common. Unless noted, calls come from the whole dose curve; as a rule, active = well fitted curve in the direction sought with a large enough effect; inconclusive = small, poorly fitted or top-dose-only effect, or another doubt; inactive = no such curve, though single readings can be large; an effect the other way counts as inactive or inconclusive. Potency is the fitted concentration of half-maximal effect.
SMILES,PINK1 modulator,Nrf2 inh,Nrf2 ARE act,A549 viability,Epigenetic derep
Cc1ncc(CO)c(/C=N/Nc2ccc(C(F)(F)F)cn2)c1O,1%,10µM*,-1%,?,.
CC1(C)O[C@@H]2C[C@H]3[C@@H]4C[C@H](F)C5=CC(=O)CC[C@]5(C)[C@H]4[C@@H](O)C[C@]3(C)[C@]2(C(=O)CO)O1,5%,?,0%,-1%,0%
Cc1ccc(NC(=O)/C=C/c2ccc([N+](=O)[O-])s2)cc1,?,?,?,-10%,8.9µM*
Cc1cnc(-n2ncc(C(=O)NCCc3ccccn3)c2C)nc1-c1ccc(F)cc1,-1%,.,.,.,.
C(=N\Nc1nc2ccccc2[nH]1)/c1ccc2ncccc2c1,3%,21µM*,7%,-7%,3%
Nc1cc(-c2ccc(Br)cc2)nn1Cc1ccccc1,0%,10µM*,3%,-11%,-6%
Cc1cccc(NC(=O)c2nc[nH]c2C(=O)NCCCNC(=O)c2[nH]cnc2C(=O)Nc2cccc(C)c2)c1,1%,6%,-1%,5%,.
O=C(O)c1ccc(N/N=C/C(Br)=C/c2ccccc2)cc1,2%,?,?,?,8%
NNC(=O)C(C(=O)OCc1ccccc1)c1ccccc1 (stereo unspecified),.,?,.,-14%,.
Cc1ccc2nc(NC(=O)CSCC(=O)OCC(=O)c3ccc(Br)cc3)sc2c1,3%,18µM*,-3%,-4%,0%
O=C(CNC(=O)c1ccccc1)N[C@@H](C(=O)Nc1cc(C(F)(F)F)ccc1Cl)c1ccccc1,.,?,.,-2%,.
Clc1cccc(Cl)c1CO/N=C/c1c(-c2ccccc2)nc2n1CCS2,.,18µM*,0%,-24%,-1%
COc1ccc(C(=O)NNC(=O)C(=O)Nc2ccc(C)c(Cl)c2)cc1,-2%,5.8µM*,0%,?,?
O=C(Nc1ccccc1)c1cccc(NC(=O)c2ccco2)c1,-2%,?,20%,-7%,.
Cc1nc2cc(NC(=O)[C@@H]3C[C@@H](Sc4ccccn4)CN3Cc3ccccc3)ccc2s1,0%,.,.,.,.
C[C@@H](NC(=O)c1coc(=O)c(Br)c1)c1ccccc1,5%,?,11µM*,-12%,2%
C=CCn1c(C)cc(C(=O)COc2ccc(N(C)S(=O)(=O)c3ccc(NC(C)=O)cc3)cc2)c1C,1%,16µM*,25%,-23%,.
O=[N+]([O-])c1cc(CN2CCOCC2)c2cccnc2c1O,5%,23µM*,1%,?,-3%
COc1cccc(CN2CCN(Cc3cc(OC)c(OC)cc3[N+](=O)[O-])CC2)c1,-1%[38.3 µM],5%,0%,19%,-1%
Cc1ccc(C)c(S(=O)(=O)c2nnn3c2nc(NCc2ccc4c(c2)OCO4)c2sccc23)c1,1%,?,1%,-8%,0%
C=CCC[C@@H](Cc1ccc(F)cc1)C(=O)OC[C@@H](Cc1c[nH]c2ccccc12)NC(=O)[C@H](CC=C)CC(=O)N(CCO)Cc1ccccc1,3%,23µM*,-5%,?,.
COc1cccc(C2c3c(ncn(-c4cccc(OC)c4)c3=N)Oc3ccc4ccccc4c32)c1 (stereo unspecified),.,-2%,.,-12%,.
COC(=O)[C@@H]1CCCN1Cc1ccc2c(c1)CN(Cc1cccn1-c1ccc(Cl)cn1)CCO2,-1%,.,.,.,.
OC1(c2cccnc2)CCN(Cc2ccc3c(c2)CN(Cc2cc4ccccc4s2)CCO3)CC1,-1%,.,.,.,.
Cc1ccc(CSC2=Nc3ccccc3C3=NC(=O)CN23)cc1,1%,-3%,5%,-11%,1%
Cc1ccc(-n2c(C)cc(C(=O)COc3cccnc3[N+](=O)[O-])c2C)cc1,5%,3.3µM*,0%,-22%,1%
CCCCN(C)C1=CC2=CC(=C(C#N)C#N)CCC2CC1 (stereo unspecified),13µM*,-12%,3%,-13%,?
O=C1CCc2cc(S(=O)(=O)Nc3ccc4c(c3)CCC4)ccc2N1,.,?,.,3%,.
CSc1cc2c(s1)c1cnn(Cc3ccccc3F)c(=O)c1n2C,.,-16%,.,-3%,.
